# Measured values as given in PubChem BioAssay.
# A number with no mark means an inactive call. Active and inactive are the calls of the source. Rule as the data show it, unless noted: active = inhibition above about 25%; inactive = the rest.
# What was measured:
# [1] = molecular target: Nuclear receptor coactivator 3 (Homo sapiens) (UniProt Q9Y6Q9); experiment: NCOA3 GAL4-fusion reporter inhibition – cell-based, luminescence, quadruplicate, confirmation (AID 588792;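 active = mean inhibition over 43.08%, the solvent-only control mean plus 3 SD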;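 also: 0% = DMSO treated cells and 100% = gossypol at 36 µM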); details: HEK293 GAL4-SRC3 luciferase reporter, at 3.6 µM, active compounds read high
# Chain of Nuclear receptor coactivator 3 (Homo sapiens) (Q9Y6Q9 whole entry, looked up, the tested form may be a part): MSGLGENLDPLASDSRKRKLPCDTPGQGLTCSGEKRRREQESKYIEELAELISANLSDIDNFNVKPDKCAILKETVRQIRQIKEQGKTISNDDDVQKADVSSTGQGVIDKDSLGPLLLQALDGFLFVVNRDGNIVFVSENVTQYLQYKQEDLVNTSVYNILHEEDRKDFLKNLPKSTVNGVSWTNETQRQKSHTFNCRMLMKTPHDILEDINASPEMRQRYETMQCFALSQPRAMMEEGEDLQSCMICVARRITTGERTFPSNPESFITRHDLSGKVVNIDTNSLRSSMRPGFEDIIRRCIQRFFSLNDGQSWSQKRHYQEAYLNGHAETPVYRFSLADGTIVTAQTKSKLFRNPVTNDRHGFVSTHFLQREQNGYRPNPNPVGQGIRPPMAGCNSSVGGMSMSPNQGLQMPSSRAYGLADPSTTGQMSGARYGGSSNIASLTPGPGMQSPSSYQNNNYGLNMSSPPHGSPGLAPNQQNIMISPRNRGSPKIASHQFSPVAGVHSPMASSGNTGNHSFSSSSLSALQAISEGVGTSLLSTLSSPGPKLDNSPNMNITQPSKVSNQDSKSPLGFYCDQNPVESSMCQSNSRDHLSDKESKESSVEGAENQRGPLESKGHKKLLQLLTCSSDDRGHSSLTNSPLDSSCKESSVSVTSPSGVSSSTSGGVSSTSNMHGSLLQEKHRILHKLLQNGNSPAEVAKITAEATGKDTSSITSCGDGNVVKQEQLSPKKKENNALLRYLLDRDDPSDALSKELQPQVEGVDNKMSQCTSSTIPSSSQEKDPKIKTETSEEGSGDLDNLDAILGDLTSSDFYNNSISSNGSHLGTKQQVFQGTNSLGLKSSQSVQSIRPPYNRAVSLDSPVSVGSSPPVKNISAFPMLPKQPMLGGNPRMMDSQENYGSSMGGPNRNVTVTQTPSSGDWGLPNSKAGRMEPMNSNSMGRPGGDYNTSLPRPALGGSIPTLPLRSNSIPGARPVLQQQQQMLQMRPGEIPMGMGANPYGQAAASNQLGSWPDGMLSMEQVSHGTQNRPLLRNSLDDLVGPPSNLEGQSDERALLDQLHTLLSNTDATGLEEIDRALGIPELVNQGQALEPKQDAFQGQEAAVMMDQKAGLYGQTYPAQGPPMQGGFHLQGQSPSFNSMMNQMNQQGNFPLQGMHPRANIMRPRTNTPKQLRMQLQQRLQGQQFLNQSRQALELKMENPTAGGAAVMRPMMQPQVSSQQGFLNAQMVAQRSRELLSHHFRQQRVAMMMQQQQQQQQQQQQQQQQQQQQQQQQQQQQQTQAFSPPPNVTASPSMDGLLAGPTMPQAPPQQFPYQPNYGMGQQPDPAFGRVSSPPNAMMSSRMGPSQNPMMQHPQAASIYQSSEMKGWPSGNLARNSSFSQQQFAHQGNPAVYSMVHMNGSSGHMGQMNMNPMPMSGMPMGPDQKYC
# [2] = test system: transactivating tegument protein VP16 (Human herpesvirus 1), Gal4-VP16 luciferase reporter; experiment: repression of VP16-driven luciferase reporter – cell-based, luminescence, high throughput, counter-screen for SRC3 inhibitor project (AID 588794; in the data active = inhibition above about 30%); details: mammalian cells, at 3.6 µM, active compounds read high
# [3] = molecular target: Nuclear receptor coactivator 1 (Homo sapiens) (UniProt Q15788); experiment: NCOA1 GAL4-fusion reporter inhibition – cell-based, luminescence, quadruplicate, confirmation (AID 588820;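 active = mean inhibition above 46.68%, the untreated control wells mean plus 3 SD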;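 also: 0% = DMSO wells and 100% = gossypol 36 µM treated wells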); details: HEK293 GAL4-SRC1 luciferase reporter, at 3.6 µM, active compounds read high
# Chain of Nuclear receptor coactivator 1 (Homo sapiens) (Q15788 whole entry, looked up, the tested form may be a part): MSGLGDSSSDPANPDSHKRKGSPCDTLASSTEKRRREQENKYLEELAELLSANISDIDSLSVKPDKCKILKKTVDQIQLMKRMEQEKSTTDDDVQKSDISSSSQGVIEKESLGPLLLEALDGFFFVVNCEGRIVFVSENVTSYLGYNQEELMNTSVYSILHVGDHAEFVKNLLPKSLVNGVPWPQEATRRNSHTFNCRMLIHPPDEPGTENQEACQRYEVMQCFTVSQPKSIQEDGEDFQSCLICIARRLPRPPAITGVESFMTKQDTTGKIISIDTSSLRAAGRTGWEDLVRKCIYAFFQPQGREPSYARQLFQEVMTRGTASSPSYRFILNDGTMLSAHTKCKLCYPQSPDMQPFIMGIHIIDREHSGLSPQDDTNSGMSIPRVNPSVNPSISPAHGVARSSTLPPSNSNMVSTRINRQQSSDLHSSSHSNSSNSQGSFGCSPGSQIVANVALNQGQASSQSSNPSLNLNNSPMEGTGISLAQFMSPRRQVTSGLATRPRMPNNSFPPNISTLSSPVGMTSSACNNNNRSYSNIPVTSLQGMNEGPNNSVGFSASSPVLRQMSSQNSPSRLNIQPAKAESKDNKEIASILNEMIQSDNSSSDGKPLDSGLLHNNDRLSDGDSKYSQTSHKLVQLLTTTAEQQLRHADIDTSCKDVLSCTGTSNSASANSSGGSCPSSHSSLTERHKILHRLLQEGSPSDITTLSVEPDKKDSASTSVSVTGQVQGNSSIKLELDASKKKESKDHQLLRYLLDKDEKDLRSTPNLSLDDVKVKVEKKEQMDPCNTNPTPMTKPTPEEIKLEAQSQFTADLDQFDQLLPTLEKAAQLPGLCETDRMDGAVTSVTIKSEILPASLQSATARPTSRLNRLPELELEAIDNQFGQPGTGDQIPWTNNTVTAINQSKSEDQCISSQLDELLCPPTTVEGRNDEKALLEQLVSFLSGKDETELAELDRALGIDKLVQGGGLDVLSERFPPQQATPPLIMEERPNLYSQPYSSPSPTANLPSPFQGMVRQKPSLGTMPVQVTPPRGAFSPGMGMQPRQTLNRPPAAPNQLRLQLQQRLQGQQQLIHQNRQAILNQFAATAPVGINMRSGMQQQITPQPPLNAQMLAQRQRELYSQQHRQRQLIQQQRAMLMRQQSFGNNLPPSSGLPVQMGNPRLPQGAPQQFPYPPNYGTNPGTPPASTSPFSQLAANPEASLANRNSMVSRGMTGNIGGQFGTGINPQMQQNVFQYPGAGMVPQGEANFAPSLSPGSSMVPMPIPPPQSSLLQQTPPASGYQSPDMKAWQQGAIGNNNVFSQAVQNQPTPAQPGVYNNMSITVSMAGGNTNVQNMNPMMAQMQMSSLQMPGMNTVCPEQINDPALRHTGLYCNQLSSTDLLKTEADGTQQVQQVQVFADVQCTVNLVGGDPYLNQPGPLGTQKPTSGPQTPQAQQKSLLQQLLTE
# [4] = repression of VP16-driven luciferase reporter – cell-based, luminescence, high throughput, counter-screen for SRC1 inhibitor project (AID 588824); details: cell-based VP16 transactivation luciferase luminescence; at 3.6 µM; active compounds read high
# [5] = StAR promoter reporter inhibitors, counter-screen for LRH-1 inverse agonist project, cell-based, luminescence, high throughput (AID 651611; in the data active = inhibition above about 28%); details: StAR promoter luciferase reporter counterscreen, at 3.6 µM, active compounds read high
# [6] = molecular target: Nuclear receptor subfamily 5 group A member 2 (Homo sapiens) (UniProt O00482); experiment: NR5A2 activity suppression in reporter cells – cell-based, luminescence, confirmation (AID 651613; in the data active = inhibition above about 42%;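 also: HEK293T cells co-transfected with LRH-1 and StAR promoter luciferase reporter; 0% = vehicle wells and 100% = parental cells lacking receptor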); details: cell-based LRH-1 luciferase reporter, inverse agonism; at 3.6 µM; active compounds read high
# Chain of Nuclear receptor subfamily 5 group A member 2 (Homo sapiens) (O00482 whole entry, looked up): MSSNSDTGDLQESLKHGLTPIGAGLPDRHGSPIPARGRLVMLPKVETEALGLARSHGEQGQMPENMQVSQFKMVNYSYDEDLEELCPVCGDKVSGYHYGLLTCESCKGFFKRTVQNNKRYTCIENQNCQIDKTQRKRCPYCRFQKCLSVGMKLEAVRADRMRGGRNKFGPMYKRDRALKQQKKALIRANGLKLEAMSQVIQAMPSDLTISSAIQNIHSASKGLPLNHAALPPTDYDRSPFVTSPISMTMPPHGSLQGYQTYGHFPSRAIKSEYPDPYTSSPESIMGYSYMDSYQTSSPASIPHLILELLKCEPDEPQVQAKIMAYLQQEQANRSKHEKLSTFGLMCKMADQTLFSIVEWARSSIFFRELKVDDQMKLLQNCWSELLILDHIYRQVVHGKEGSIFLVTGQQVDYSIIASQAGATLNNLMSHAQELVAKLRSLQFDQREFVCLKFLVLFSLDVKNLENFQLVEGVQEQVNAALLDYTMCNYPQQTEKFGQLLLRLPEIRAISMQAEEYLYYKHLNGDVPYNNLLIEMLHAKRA
# [7] = molecular target: Steroidogenic factor 1 (Homo sapiens) (UniProt Q13285); experiment: inverse agonism at SF1 nuclear receptor – cell-based, luminescence, high throughput, counter-screen for LRH-1 inverse agonist project (AID 651614; in the data active = inhibition above about 44%;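 also: cells cotransfected with StAR promoter reporter and SF1 expression vector; 0% = vehicle on cells with receptor and 100% = vehicle on cells lacking receptor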); details: cell-based SF1 luciferase reporter, at 3.6 µM, active compounds read high
# Chain of Steroidogenic factor 1 (Homo sapiens) (Q13285 whole entry, looked up, the tested form may be a part): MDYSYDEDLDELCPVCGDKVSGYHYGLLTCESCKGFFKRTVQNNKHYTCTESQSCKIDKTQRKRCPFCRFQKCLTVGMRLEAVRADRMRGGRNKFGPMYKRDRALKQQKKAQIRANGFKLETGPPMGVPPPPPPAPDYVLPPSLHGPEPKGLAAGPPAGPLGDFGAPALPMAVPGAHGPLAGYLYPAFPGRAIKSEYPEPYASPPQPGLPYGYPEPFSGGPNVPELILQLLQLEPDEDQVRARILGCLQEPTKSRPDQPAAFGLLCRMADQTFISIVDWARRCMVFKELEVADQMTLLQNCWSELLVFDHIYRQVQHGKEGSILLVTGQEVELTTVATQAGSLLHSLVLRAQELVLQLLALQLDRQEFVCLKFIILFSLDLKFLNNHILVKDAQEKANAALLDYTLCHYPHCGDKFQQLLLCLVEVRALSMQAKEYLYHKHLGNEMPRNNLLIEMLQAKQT
# [8] = compounds suppressing VP16-driven luciferase signal – cell-based, luminescence, high throughput, counter-screen for LRH-1 inverse agonist project (AID 651615; in the data active = inhibition above about 33%); details: Gal4-VP16 luciferase reporter cells, at 3.6 µM, active compounds read high
Compound,inhibition [1],inhibition [2],inhibition [3],inhibition [4],inhibition [5],inhibition [6],inhibition [7],inhibition [8]
O=c1c2ccccc2sc2ccc(C#CC3(O)CCCCC3)cc12,87.4% (active),84.4% (active),76.2% (active),75% (active),84.3% (active),56% (active),76.5% (active),71.2% (active)
CCN(CC)CCn1c2ccccc2c2cnc(N)c(C#N)c21,5.22%,35.2% (active),30.1%,50.6% (active),35.7% (active),65.8% (active),57.4% (active),74.8% (active)
CN(C)CCOc1ccc2c(c1)C(=O)C(=Cc1ncc([N+](=O)[O-])n1C)C2,54.2% (active),35.2% (active),43%,27% (active),68.6% (active),88.4% (active),73.7% (active),51.6% (active)
CC1(C)CC(N2CCN(c3ccccc3)CC2)=CC(=[N+]2CCCC2)C1,23.8%,37.6% (active),2.88%,33.1% (active),30% (active),73.2% (active),66.5% (active),63.7% (active)
CC1Cc2cc(-c3csc(NC(=O)Cc4cccs4)n3)ccc2N1S(C)(=O)=O (stereo unspecified),14.4%,42.5% (active),-1.43%,57.8% (active),47.4% (active),63.7% (active),62% (active),69.9% (active)
CCN1CCN(/C=N/c2nc3c(s2)CCCC3)CC1,19.2%,-9.09%,-62.9%,-59.3%,-69.4%,-91.2%,-86.7%,-69.9%
COc1ccc(N=C(NN)c2ccc3ccccc3n2)cc1,-51.2%,-47.1%,-105%,-65%,-92.3%,-81.3%,-83.5%,-96.2%
CC#CC[N+](C)(C)CCCCCCCCCCCC,32.2%,39.2% (active),22.1%,32.1% (active),33% (active),65.2% (active),65.9% (active),63.5% (active)
O=C(Nc1ccc(N2CCN(C(=O)c3ccccc3)CC2)cc1)c1ccc2c(c1)OCO2,36.9%,66.7% (active),37.4%,57.1% (active),50.2% (active),64% (active),73.8% (active),70.5% (active)
CN(C)c1ccc(/C=C/c2ccc3ccccc3[n+]2C)cc1,62.3% (active),74.5% (active),32.4%,74.3% (active),58.5% (active),76.8% (active),76.6% (active),70.9% (active)
Cn1c(=O)c2cc(NC(=O)CCc3ccc(O)cc3)ccc2n1Cc1cccc(C(F)(F)F)c1,34.4%,64.2% (active),38.7%,66% (active),63.3% (active),80% (active),80.1% (active),76.9% (active)
COc1ccc(C(=O)Nc2cnn(Cc3ccc(Cl)cc3)c2)cc1OC,26.3%,52.7% (active),23.3%,51% (active),45% (active),51.8% (active),64% (active),63.1% (active)
COC(C(=O)C(O)C(C)O)C1Cc2cc3cc(OC4CC(OC5CC(O)C(O)C(C)O5)C(O)C(C)O4)c(C)c(O)c3c(O)c2C(=O)C1OC1CC(OC2CC(OC3CC(O)C(OC)C(C)O3)C(O)C(C)O2)C(O)C(C)O1 (stereo unspecified),93.6% (active),93.9% (active),78% (active),92.2% (active),93.6% (active),109% (active),97.2% (active),99.4% (active)
CC1(C)N=C(N)N=C(N)N1CCCCc1ccccc1,45.9% (active),24.4%,56.8% (active),30.3% (active),61.4% (active),48.8% (active),38.2%,35.7% (active)
CC[n+]1c(/C=C/N(C)c2ccccc2)oc2ccccc21,34.7%,55.8% (active),16.9%,55.2% (active),31.9% (active),82% (active),69% (active),73.2% (active)
COc1cccc(/C=N\NC(=O)c2ccc(Cn3cc(Br)c([N+](=O)[O-])n3)o2)c1O,33%,38.4% (active),35%,29.9% (active),63.8% (active),74.5% (active),71.3% (active),73.2% (active)
NC1=C(Cl)C(=O)c2ccc(S(N)(=O)=O)cc2C1=O,97.5% (active),93.7% (active),82% (active),92.8% (active),89.7% (active),106% (active),94% (active),95.8% (active)
